From PubChem BioAssay (NCATS)
Inconclusive results are not listed. Activity calls are given as the source filed them. Unless noted, calls follow the shape of the dose curve; as a rule, active = well fitted curve in the direction sought with a large enough effect; inconclusive = small, poorly fitted or top-dose-only effect, or another doubt; inactive = no such curve, though single readings can be large; an effect the other way counts as inactive or inconclusive.

Experiments:
[1] = qHTS Assay for Identification of Small Molecule Antagonists for NFkB Signaling Pathway (AID 895; active = well fitted inhibition curve with a large enough effect in the signal ratio, with a control signal flat, not every such curve was filed as active; the % refers to the signal ratio; also: potency is read from the fitted curve at half-maximal effect)
Procedure, shortened: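 Beta-lactamase reporter read-out (460 and 530 nm emission ratio, 405 nm excitation, 2 hrs substrate loading RT) after 5 hr stimulation with 10 pM TNF alpha in compound-treated NFkB-bla ME-180 cells in low-serum medium.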

[2] = qHTS Assay for Identification of Small Molecule Agonists for Hypoxia Response Element Signaling Pathway (AID 914; active = well fitted activation curve with a large enough effect in the signal ratio, with a control signal flat, not every such curve was filed as active; the % refers to the signal ratio; also: % of control where 0% means no effect); settings: ME-180 (cervical carcinoma) HRE-bla reporter, beta-lactamase ratio, CoCl2, 17 h; activation: active compounds read high
Procedure, shortened: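 HRE-bla ME-180 cells, overnight plating in Opti-MEM with 0.5% dialyzed FBS; cpd titration + EC50 CoCl2, 17 h, 37 degrees Celsius; CCF4 2.5 h RT; 460/530 nm ratio; AC50.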

[3] = target: Muscarinic acetylcholine receptor M1 (Rattus norvegicus) (UniProt P08482); assay: qHTS Assay for Antagonists of Acetylcholine Muscarinic M1 Receptor: Measurement of IP-One Response (AID 944); also: nearly all actives have a fitted effect of over 75% in size; also: potency is read from the fitted curve at half-maximal effect
Chain of Muscarinic acetylcholine receptor M1 (Rattus norvegicus) (P08482 whole entry, looked up): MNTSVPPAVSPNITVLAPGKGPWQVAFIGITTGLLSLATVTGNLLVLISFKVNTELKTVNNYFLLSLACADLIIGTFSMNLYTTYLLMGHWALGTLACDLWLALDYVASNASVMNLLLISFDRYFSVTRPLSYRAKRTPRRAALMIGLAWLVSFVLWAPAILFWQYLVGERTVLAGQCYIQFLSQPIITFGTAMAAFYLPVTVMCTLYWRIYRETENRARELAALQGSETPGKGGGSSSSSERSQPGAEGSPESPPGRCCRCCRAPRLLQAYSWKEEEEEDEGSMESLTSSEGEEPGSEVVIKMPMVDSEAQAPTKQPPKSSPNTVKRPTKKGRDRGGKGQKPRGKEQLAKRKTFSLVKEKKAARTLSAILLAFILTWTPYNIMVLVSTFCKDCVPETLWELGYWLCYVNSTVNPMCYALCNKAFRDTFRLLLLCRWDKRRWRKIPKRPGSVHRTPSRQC
Procedure, shortened: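 IP1 accumulation measured via TR-FRET between d2-IP1 and Eu-cryptate anti-IP1 antibody after carbachol (200 nM, EC80) stimulation for 30 min; rat M1-transfected CHO cells received compound 10 min before agonist.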

[4] = target: Pyruvate kinase (Leishmania mexicana) (UniProt Q27686); assay: qHTS Validation Assay for Inhibitors of Leishmania Mexicana Pyruvate Kinase (AID 945); also: potency is read from the fitted curve at half-maximal effect
Chain of Pyruvate kinase (Leishmania mexicana) (Q27686 2-499 E452W): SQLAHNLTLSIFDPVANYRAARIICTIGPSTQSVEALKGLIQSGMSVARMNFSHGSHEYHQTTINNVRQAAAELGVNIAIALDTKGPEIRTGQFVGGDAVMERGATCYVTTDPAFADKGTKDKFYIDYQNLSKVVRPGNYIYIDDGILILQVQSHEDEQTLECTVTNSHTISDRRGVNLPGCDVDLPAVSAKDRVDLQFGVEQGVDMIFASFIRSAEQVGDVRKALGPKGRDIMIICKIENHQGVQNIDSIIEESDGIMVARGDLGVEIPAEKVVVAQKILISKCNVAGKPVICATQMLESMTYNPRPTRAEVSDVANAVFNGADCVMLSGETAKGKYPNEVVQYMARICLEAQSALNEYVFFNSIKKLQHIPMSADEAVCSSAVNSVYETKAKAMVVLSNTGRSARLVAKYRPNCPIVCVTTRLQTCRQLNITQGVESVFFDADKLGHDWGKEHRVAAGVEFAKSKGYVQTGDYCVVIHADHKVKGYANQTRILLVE
Procedure, shortened: (§1)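 Luminescent ATP detection (PKLight) after a 1 h room-temperature reaction of 0.2 nM LmPYK E451W mutant with 0.5 mM PEP and 0.1 mM ADP at pH 7.2. Activity is normalized to DMSO-only control wells.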

[5] = target: Pyruvate kinase PKM (Homo sapiens) (UniProt P14618); assay: qHTS Assay for Activators of Human Muscle Pyruvate Kinase (AID 954; active = well fitted curve in the direction sought with a large enough effect, not every such curve was filed as active;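 also: 0% = uninhibited enzyme and -100% = no enzyme or full thiadiazolimine inhibition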)
Chain of Pyruvate kinase PKM (Homo sapiens) (P14618 whole entry, looked up): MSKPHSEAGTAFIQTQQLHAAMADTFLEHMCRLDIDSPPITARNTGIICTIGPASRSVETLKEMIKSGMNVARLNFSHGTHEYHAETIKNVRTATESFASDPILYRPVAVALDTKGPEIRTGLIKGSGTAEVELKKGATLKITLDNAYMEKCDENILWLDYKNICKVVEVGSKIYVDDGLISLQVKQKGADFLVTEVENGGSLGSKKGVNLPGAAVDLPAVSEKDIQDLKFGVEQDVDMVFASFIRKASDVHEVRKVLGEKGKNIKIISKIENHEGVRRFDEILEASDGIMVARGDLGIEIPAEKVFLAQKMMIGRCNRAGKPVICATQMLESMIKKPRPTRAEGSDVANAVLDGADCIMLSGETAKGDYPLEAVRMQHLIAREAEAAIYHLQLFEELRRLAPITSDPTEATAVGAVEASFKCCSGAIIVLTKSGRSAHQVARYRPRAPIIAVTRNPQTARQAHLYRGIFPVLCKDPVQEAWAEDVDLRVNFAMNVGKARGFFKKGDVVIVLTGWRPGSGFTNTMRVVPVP
Procedure, shortened: (§2)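 ATP production by PKM2 detected via luciferase luminescence after 1 h room-temperature reaction (0.1 nM enzyme, PEP at Km 0.5 mM, ADP 0.1 mM, pH 7.2 imidazole buffer). Inhibition scaled to no-enzyme control; activation referenced to 0.3 nM enzyme wells.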

[6] = Confirmation and Secondary Assay for Modulators of Hemoglobin Beta Chain Splicing at IVS2 654 locus (AID 910);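 also: HeLa cells stably carrying EGFP split by mutant beta-globin IVS2-654 intron; % of control where 0% means no effect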
Procedure, shortened: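 Readout: per-well total peak green fluorescence (488 nm ex, 500–520 nm em) from objects 5–250 µm, reflecting correct splicing of an EGFP-654 reporter. Compounds were applied for 2 days at 37 °C to overnight-plated HeLa EGFP-654 cells; controls were DMSO and 500 nM IVS2-654 PNA.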

[7] = qHTS Assay for Identification of Small Molecule Agonists for Thrombopoietin (TPO) Signaling Pathway (AID 917); also: % is scaled to controls: 0 for no effect and ±100 for the full control effect
Procedure, shortened: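 Ba/F3 (mouse) + hTPO receptor + GpIIb-promoter luciferase; IL-3 withdrawn overnight; compound + 26 pM TPO (EC50), 24 hrs, 37 C, 5% CO2; Steadylite luminescence, 10 min RT.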

[8] = Confirmation and Secondary Assay for Modulators of Hemoglobin Beta Chain Splicing at IVS2 705 locus (AID 930);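 also: HeLa cells stably expressing the EGFP-705 splicing reporter; GFP fluorescence per well restored by corrected splicing of the IVS2-705 intron in EGFP; series mostly up to about 46 µM; % of control where 0% means no effect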
Procedure, shortened: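 Read-out: total peak GFP fluorescence per well (488 nm excitation, 500-520 nm emission) by laser-scanning cytometry. Cells: HeLa EGFP-705 splicing reporter, 2 days compound exposure in Optimem/2% FCS.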

[9] = target: Muscarinic acetylcholine receptor M1 (Rattus norvegicus) (UniProt P08482); assay: qHTS Assay for Antagonists of Acetylcholine Muscarinic M1 Receptor: Kinetic Measurement of Intracellular Calcium Response (AID 943);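 also: Fluo-4 calcium signal as peak divided by basal fluorescence over 4 min; series mostly up to about 35 µM; nearly all actives have a fitted effect of over 75% in size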
Procedure, shortened: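 Antagonism measured as reduction of carbachol-evoked (EC80, 100 nM final) calcium flux in rat M1-CHO cells after 10 min compound exposure. Fluo-4 signal read kinetically; ratio of maximal to basal fluorescence.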

[10] = Cell Viability - LYMP2-001 (AID 921);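 also: series mostly up to about 92 µM; cells exposed to compound for 24 h at 37 °C; 0% = DMSO only and full inhibition = tetraoctylammonium bromide control wells; nearly all actives have a fitted effect of over 70% in size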
Procedure, shortened: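 CellTiter-Glo luminescence (intracellular ATP) after 24 hr compound exposure at 37 C, 2500 lymphoblastoid cells/well in complete medium. AC50 fitted with standard Hill equation; tetraoctylammonium bromide positive control.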

[11] = MultiTox-Fluor Cytotoxicity Assay - LYMP1-001 - Dead Cells (AID 946)
Procedure, shortened: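 Cytotoxicity as increased dead-cell protease fluorescence (bis-AAF-R110, 485/520 nm), read 60 min after MultiTox-Fluor reagent. Human lymphoblastoid line exposed 16 h; Hill-fitted AC50, with DMSO as 0% and 15 uM tetraoctylammonium bromide as 100%.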

[12] = MultiTox-Fluor Cytotoxicity Assay - LYMP1-001 - Live Cells (AID 947);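 also: 0% = DMSO only and full inhibition = tetraoctylammonium bromide control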
[13] = Cell Viability - LYMP1-002 - Assay at 16 hr (AID 948);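 also: 0% = DMSO alone and full effect = 92 µM tetraoctylammonium bromide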
Procedure, shortened: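 LYMP1-002 human lymphoblastoid cells, 2500/well; 5 hr 37 C; cpd 16 hr 37 C; CellTiter-Glo 30 min RT; luminescence (ATP). Concentration-response, Hill-fit AC50. Pos ctrl tetraoctylammonium bromide.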

[14] = MultiTox-Fluor Cytotoxicity Assay - LYMP1-002 - Live Cells (AID 955);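 also: cells exposed to compound for 16 hours; % is scaled to controls: 0 for no effect and ±100 for the full control effect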
Procedure, shortened: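 After 16 h compound exposure at 37 C, live LYMP1-002 lymphoblastoid cells (2500/well) were quantified by cleavage of cell-permeant GF-AFC substrate, read at 405/510 nm after 60 min. Concentration-response fitted with Hill equation for AC50.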

[15] = MultiTox-Fluor Cytotoxicity Assay - LYMP1-003 - Dead Cells (AID 961); also: nearly all actives have a fitted effect of over 70% in size
Procedure, shortened: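 Dead-cell protease release, detected as bis-AAF-R110 fluorescence at 485/520 nm, was measured in LYMP1-003 cells after 16 h compound treatment at 37 C. AC50 values came from Hill-modeled qHTS curves normalized to DMSO (0%) and 15 uM tetraoctylammonium bromide (100%).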

[16] = target: Pyruvate kinase (Leishmania mexicana) (UniProt Q27686); assay: qHTS Validation Assay for Activators of Leishmania Mexicana Pyruvate Kinase (AID 959)
Procedure, shortened: as §1

[17] = target: Pyruvate kinase PKM (Homo sapiens) (UniProt P14618); assay: qHTS Assay for Inhibitors of Human Muscle Pyruvate Kinase (AID 958)
Procedure, shortened: as §2

[18] = MultiTox-Fluor Cytotoxicity Assay - LYMP1-002 - Dead Cells (AID 960); also: nearly all actives have a fitted effect of over 60% in size
Procedure, shortened: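 Dead-cell fluorescence (Ex/Em 485/520) after 16 h compound exposure at 37 C of LYMP1-002 lymphoblastoid cells in complete medium; AC50 by Hill equation, with data scaled between DMSO and 15 uM tetraoctylammonium bromide.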

[19] = target: Cytochrome P450 2C19 (Homo sapiens) (UniProt P33261); assay: qHTS Assay for Inhibitors and Substrates of Cytochrome P450 2C19 (AID 899); also: % is scaled to controls: 0 for no effect and ±100 for the full control effect; nearly all actives have a fitted effect of over 60% in size
Chain of Cytochrome P450 2C19 (Homo sapiens) (P33261 whole entry, looked up): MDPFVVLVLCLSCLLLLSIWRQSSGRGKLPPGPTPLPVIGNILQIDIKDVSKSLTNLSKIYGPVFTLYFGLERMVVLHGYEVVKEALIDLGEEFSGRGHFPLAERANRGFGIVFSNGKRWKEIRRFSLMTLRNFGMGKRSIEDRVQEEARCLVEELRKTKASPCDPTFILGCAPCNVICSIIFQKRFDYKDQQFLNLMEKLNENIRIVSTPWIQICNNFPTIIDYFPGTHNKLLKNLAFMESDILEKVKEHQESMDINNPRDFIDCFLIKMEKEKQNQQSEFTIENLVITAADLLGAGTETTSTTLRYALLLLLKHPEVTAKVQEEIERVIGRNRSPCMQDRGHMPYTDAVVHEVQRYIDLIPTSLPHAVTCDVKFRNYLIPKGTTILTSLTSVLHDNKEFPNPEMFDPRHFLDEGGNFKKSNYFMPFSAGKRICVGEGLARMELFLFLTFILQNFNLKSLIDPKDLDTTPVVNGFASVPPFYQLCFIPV
Procedure, shortened: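 Luminescence readout of luciferin formed from 10uM Luciferin-H EGE (KM level) by 5 nM CYP2C19 in 50mM KPO4. 60 min NADPH-driven reaction at 37C after 10 min compound preincubation; data scaled to 57uM ketoconazole inhibition.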

C/C(=C\c1ccc(C(=O)O)cc1)c1ccc2c(c1)C(C)(C)CCC2(C)C
inactive: activation [2] -65.3% | Potency [3] | Potency [4] | outcome [5]
active: Potency [1] 10 µM

O=C(O)C1=CCCNC1
inactive: Potency [1] | Potency [6] | Potency [7] | outcome [8] | Potency [9] | Potency [3] | Potency [4] | outcome [5]

CCN(c1nc(N)c(C(=O)N=C(N)N)nc1Cl)C(C)C
inactive: Potency [1] | Potency [3] | Potency [4] | outcome [5]

NOCC(=O)O
inactive: Potency [1] | Potency [9] | Potency [4] | outcome [5]

O=C(O)c1cc(=O)cc(C(=O)O)[nH]1
active: Potency [1] 3.55 µM
inactive: Potency [3] | Potency [4] | outcome [5]

CC[N+](CC)(CC)CC(=O)Nc1c(C)cccc1C
inactive: Potency [1] | Potency [7] | Potency [4] | outcome [5]

NC(=O)c1ccccc1
inactive: Potency [1] | outcome [10] | Potency [3] | Potency [4] | outcome [11] | outcome [12] | outcome [13] | outcome [5] | outcome [14] | outcome [15]

CCC(=O)N1CCN(C(=O)c2ccccc2)CC1
inactive: Potency [1] | Potency [4] | outcome [5]

CCCCCCCCCCCCCCSCC(=O)O
inactive: Potency [1] | Potency [3] | Potency [4] | outcome [5]

c1ccc2nc(C3=NCCN3)ccc2c1
inactive: Potency [1] | Potency [7] | Potency [4] | outcome [5]

O=C1NC(=O)c2cc(Nc3ccccc3)c(Nc3ccccc3)cc21
inactive: Potency [3] | Potency [4] | outcome [5]
active: Potency [1] 10 µM

Cc1nc(N=Nc2cc(S(=O)(=O)O)c3cc([N+](=O)[O-])cc(S(=O)(=O)O)c3c2)c(COP(=O)(O)O)c(C=O)c1O
inactive: Potency [1] | Potency [3] | Potency [4] | outcome [5]

CN(C)S(=O)(=O)c1ccc2c(c1)/C(=C/c1cc3c([nH]1)CCCC3)C(=O)N2
inactive: Potency [7] | Potency [4] | outcome [5]
active: Potency [1] 1.58 µM

Cc1nc(N=Nc2ccc(S(=O)(=O)O)cc2S(=O)(=O)O)c(COP(=O)(O)O)c(C=O)c1O
active: Potency [16] 3.98 µM
inactive: Potency [1] | Potency [9] | Potency [3] | Potency [4] | outcome [5]

CSC(=N)N
inactive: Potency [1] | Potency [9] | Potency [3] | Potency [4] | outcome [5]

Nc1ccc(-c2ccc3ccccc3n2)cc1
active: Potency [4] 12.6 µM | Potency [17] 12.6 µM
inactive: Potency [1] | Potency [3] | outcome [5] | Potency [16]

Nc1ccc(-c2nc3ccc(-c4nc5ccc(N)cc5[nH]4)cc3[nH]2)cc1
inactive: Potency [3] | outcome [5] | Potency [16]
active: Potency [1] 1.12 µM

Clc1nccc2c1ccc1ccccc12
inactive: Potency [1] | Potency [4] | outcome [5]

CC(=O)C(C)=O
inactive: Potency [1] | outcome [10] | Potency [3] | Potency [4] | outcome [11] | outcome [12] | outcome [13] | outcome [5] | outcome [14] | outcome [18] | outcome [15]

COc1ccccc1N1CCN(CCCNc2c(C)c(=O)n(C)c(=O)n2C)CC1
inactive: Potency [1] | Potency [7] | Potency [4] | outcome [5]

COc1cc(N)c(Cl)cc1C(=O)OCCN1CCCCC1
inactive: Potency [1] | Potency [7] | Potency [4] | outcome [5]

CNCCNS(=O)(=O)c1cccc2cnccc12
active: Potency [1] 10 µM
inactive: Potency [9] | Potency [3] | Potency [4] | outcome [5]

CCCCCCN(CCCCCC)C(=O)Cc1c(-c2ccc(F)cc2)[nH]c2ccccc12
inactive: Potency [1] | Potency [3] | Potency [4] | outcome [5]

NC(=Nc1ccccc1)NC(=O)c1nc(Cl)c(N)nc1N
active: Potency [1] 7.94 µM
inactive: Potency [4] | outcome [5]

C=CC[C@H](N)C(=O)O
inactive: Potency [1] | Potency [9] | Potency [3] | Potency [4] | outcome [5]

O=C(O)C1=CCCN(CCON=C(c2ccccc2)c2ccccc2)C1
inactive: Potency [1] | Potency [3] | Potency [4] | outcome [5]

CCCC(=O)NCCc1c2n(c3ccc(OC)cc13)CCCc1ccccc1-2
inactive: Potency [1] | Potency [3] | Potency [4] | outcome [5]

NCCCNCCCCNCCCN
inactive: Potency [1] | Potency [3] | Potency [4] | outcome [5]

NS(=O)(=O)c1cccc2c1c([N+](=O)[O-])cc1nc(O)c(O)nc12
inactive: Potency [1] | Potency [7] | Potency [3] | Potency [4] | Potency [17]

Cc1nc2c(OCc3ccccc3)cccn2c1CC#N
inactive: Potency [1] | Potency [3] | Potency [4] | outcome [5]

CC[C@H](NC(=O)c1c(C)c(-c2ccccc2)nc2ccccc12)c1ccccc1
active: Potency [1] 12.6 µM
inactive: Potency [3] | Potency [4] | outcome [5]

CNc1cc(NS(=O)(=O)c2ccc(N)cc2)nc(NC)n1
inactive: Potency [1] | Potency [4] | outcome [5]

NCCS(=O)O
inactive: Potency [1] | Potency [3] | Potency [4] | outcome [5]

COc1ccc(CCN(C)CCc2ccc(OC)c(OC)c2)cc1OC
inactive: Potency [1] | Potency [7] | Potency [4] | outcome [5]

Cc1ccc2c(c1)C(N1CCN(C)CC1)=Nc1cccnc1N2
active: Potency [1] 11.2 µM | Potency [3] 0.0794 µM
inactive: Potency [4] | outcome [5]

NC(N)=NC(N)=Nc1ccccc1
inactive: Potency [19]

COc1cc(/C=C(\C#N)C(=O)c2ccc(O)c(O)c2)cc(I)c1O
active: Potency [16] 15.8 µM

C[C@H](NC(=O)/C(C#N)=C/c1ccc(O)c(O)c1)c1ccccc1
inactive: Potency [9] | Potency [3] | Potency [4] | outcome [5]

O=c1[nH]c2cc(Cl)ccc2c(O)c1-c1ccc(Oc2ccccc2)cc1
inactive: Potency [7] | Potency [3] | Potency [4] | outcome [5]

COc1cc(CNC(=O)CCCCCCC(C)C)ccc1O
inactive: Potency [9] | Potency [3] | Potency [4] | outcome [5]

CC(=O)N[C@@H](Cc1c[nH]c2ccccc12)C(=O)OCc1cc(C(F)(F)F)cc(C(F)(F)F)c1
inactive: Potency [9] | Potency [3] | Potency [4] | outcome [5]

Nc1nc2ccc(Cl)cc2c2nc(-c3ccco3)nn12
inactive: Potency [9] | Potency [3] | Potency [4] | outcome [5]

CCCc1c(OCCCOc2ccc(OCC(=O)O)cc2)ccc(C(C)=O)c1O
inactive: Potency [7] | Potency [3] | Potency [4] | outcome [5]
